# Screening results (PubChem)
# Shown are actives, neighbours in structure and some others; about 1.6% of the full set was active somewhere.
# KCNQ2 block: blocks the rat KCNQ2 potassium channel. O88943. CHO-K1 KCNQ2, FluxOR thallium flux, 20 min; active compounds read low. B-score at 10 µM. 1.1% of 310,000 active;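 active = fluorescence ratio B-score at most minus 3 library SDs, with starting brightness B-score within 2 library SDs, cut at about -5.5 in these data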
# KCNQ2 enhance: KCNQ2 (rat) channel potentiation; O88943; CHO-K1 KCNQ2, FluxOR thallium flux fluorescence; active compounds read high; B-score at 10 µM; 0.54% of 310,000 active; AID 2239;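 active = fluorescence ratio B-score at least 3 SD of library B-scores, with initial fluorescence B-score within 3 of them, cut at about 5.3 in these data; same plate scores as AID 2156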;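 note: B-score of peak minus minimum over baseline fluorescence ratio after K+ and Tl+ stimulus; positive B-score means potentiation of KCNQ2 with more thallium influx and brighter signal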
# Kir21 conf inh: confirmation of mouse Kir2.1 potassium channel inhibitors | shares compounds with KCNQ2 enhance | Kir2.1-expressing cells, FluxOR thallium flux fluorescence; active compounds read low | Tl flux remaining, % of negative control (active compounds read low), % at 10 µM | 41% of 2,300 active | AID 2032;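 active = Primary-screen hit whose thallium flux fell at least 3 control SD below untreated wells in both duplicates, with normal baseline fluorescence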
# Target sequence (P35561 whole entry, looked up): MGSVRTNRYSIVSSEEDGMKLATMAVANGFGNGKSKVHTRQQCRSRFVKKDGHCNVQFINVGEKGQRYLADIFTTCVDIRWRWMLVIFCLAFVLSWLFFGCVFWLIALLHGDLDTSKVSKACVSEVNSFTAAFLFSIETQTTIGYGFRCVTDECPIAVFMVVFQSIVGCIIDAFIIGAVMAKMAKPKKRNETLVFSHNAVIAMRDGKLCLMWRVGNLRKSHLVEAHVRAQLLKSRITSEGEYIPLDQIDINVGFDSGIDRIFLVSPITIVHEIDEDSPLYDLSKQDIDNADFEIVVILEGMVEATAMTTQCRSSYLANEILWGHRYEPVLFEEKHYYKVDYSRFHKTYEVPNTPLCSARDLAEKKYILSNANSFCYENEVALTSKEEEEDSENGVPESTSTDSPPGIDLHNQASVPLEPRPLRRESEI
# HEK293 Tl flux: alters thallium flux in parental HEK293 cells, Kir2.1 counter-screen. shares compounds with KCNQ2 enhance. FluxOR thallium flux fluorescence; 0% = unstimulated blank wells. FluxOR signal as % of negative control (100 = no effect), % at 10 µM. 19% of 2,300 active;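 active = dye signal at least 3 control SD above or below untreated wells in both duplicates, raw fluorescence within 3, either direction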;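 note: percent is based on the flux ratio of peak minus minimum fluorescence over baseline F0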
# CHO-K1 Tl ctr: counter-screen for KCNQ2 potentiators: effect in parental CHO-K1 cells; shares compounds with KCNQ2 enhance; FluxOR thallium flux fluorescence; zero = vehicle mean+3SD, 100% = vehicle-minus-blank window; activity increase over 3SD of controls, % at 10 µM; 43% of 1,200 active;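 active = signal rise of at least 3 SD above the untreated control mean, in both duplicate wells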;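 note: counter screen of KCNQ2 potentiator hits so any rise reflects channel-independent effects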
# KCNQ1 pot spec: selectivity of KCNQ2 potentiators: effect on human KCNQ1 | shares compounds with KCNQ2 enhance | AID 2283 | activation over 3SD threshold, % at 10 µM | 28% of 1,200 active | CHO KCNQ1 stable, FluxOR thallium flux fluorescence; beyond 3SD, as % of vehicle-control signal;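 active = fluorescence ratio rise of at least 3 SD of vehicle wells above their mean, in both replicate wells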
# KCNQ2 pot confirm: rat KCNQ2 channel potentiator confirmation. AID 2287. shares compounds with KCNQ2 enhance. potentiation, less the hit threshold, % at 10 µM. 68% of 1,200 active. CHO-KCNQ2 cells, FluxOR thallium flux fluorescence;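 active = fluorescence ratio rising 3 SD or more over the vehicle control mean in both replicates, plus primary screen hit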;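 note: peak minus minimum thallium fluorescence divided by baseline after K/Tl stimulus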
# Kir2-1 sel: selectivity of KCNQ2 potentiators: effect on mouse Kir2.1; shares compounds with KCNQ2 enhance; HEK293 Kir2.1, FluxOR thallium flux fluorescence; 2% of 1,200 active; activity over 3SD threshold, % at 10 µM;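 active = fluorescence ratio rise of at least 3 SD above the vehicle-control mean, seen in both replicates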
# KCNQ2 W236L pot: KCNQ2 potentiators acting on retigabine-insensitive rat KCNQ2 W236L mutant; 10% of 940 active; CHO KCNQ2-W236L, automated patch clamp current; current increase over 3SD of negative controls (%), active compounds read high, % at 25 µM; shares compounds with KCNQ2 enhance;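 active = current increase at least 3 SD of the untreated controls above them in both duplicate recordings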
# A number is an active result; - = inactive; . = no result given.
SMILES,KCNQ2 block,KCNQ2 enhance,Kir21 conf inh,HEK293 Tl flux,others
COc1ccccc1N1CCN(/N=C/C=C/c2ccccc2[N+](=O)[O-])CC1,-,.,.,.,
c1ccc(C2CC(c3ccccc3)C(c3ccccc3)N2)cc1 (configuration not stated),-,.,.,.,
COC(=O)c1ccccc1S(=O)(=O)NCc1nc2nc(C)cc(C)n2n1,-,.,.,.,
CCOc1ccc(N2C(=O)CC(NCCNc3ccc(C(=O)c4cccs4)cc3)C2=O)cc1 (configuration not stated),-,.,.,.,
CCCCCN(C(=O)CCC(=O)OCC(=O)c1cccc(OC)c1)c1c(N)n(CCCC)c(=O)[nH]c1=O,-,.,.,.,
C=CCn1c(=S)[nH]c2ccc(Br)cc2c1=O,-,5.87,-,-,CHO-K1 Tl ctr=-;KCNQ1 pot spec=-;KCNQ2 pot confirm=-;Kir2-1 sel=-;KCNQ2 W236L pot=-
CCC(=O)N(CCC(c1ccco1)C(C)C)Cc1ccccc1 (configuration not stated),-,.,50.0%,68.5%,
COCCN(C(=O)CSc1nnc(-c2ccccc2C)n1C)c1c(N)n(Cc2ccccc2)c(=O)[nH]c1=O,-,.,.,.,
CCCc1nc2sc3c(c2c(=O)n1NC(=O)CCC(=O)OC)CCCC3,-,9.3,-,-,CHO-K1 Tl ctr=6.2;KCNQ1 pot spec=3.4;KCNQ2 pot confirm=31.4;Kir2-1 sel=-;KCNQ2 W236L pot=-
Cc1cccc(NC(=O)C2(c3ccccc3)CC2(Cl)Cl)c1 (configuration not stated),-,.,.,.,
CCOC(=O)NN=C1CN(S(=O)(=O)c2ccc(C)cc2)C1,-,.,.,.,
CC(Cc1ccc(O)c(O)c1)C(C)Cc1ccc(O)c(O)c1 (configuration not stated),-,.,18%,56%,
O=c1[nH]c(-c2ccccc2)cs1,-,-,.,.,
Oc1c(Cl)cc(Cl)cc1C=Nc1ccccc1N1CCCC1,-,-,.,.,
O=C(NCCCN1CCOCC1)c1c(F)c(F)c(F)c(F)c1F,-,.,.,.,
O=C(Cc1cccs1)N1CCN(c2ccc(F)cc2)CC1,-,-,.,.,
COc1ccc(Nc2cc(C)nc(NCc3ccccc3)n2)cc1,-,.,63.5%,-,
O=S(=O)(c1ccc(Cl)cc1)N1CCSC1c1ccco1 (configuration not stated),-,.,66%,-,
COc1ccc(C[C@H]2CN3C(=NC[C@@H]3C(C)C)N2CCNC(=O)CCC2CCCCC2)cc1,-,.,64.0%,-,
CCC(CC)COC(=O)C(C#N)c1nc2ccccc2nc1N1CCN(CC)CC1 (configuration not stated),-,.,.,.,
Cc1nc(SCC(=O)OCc2ccccc2)c(C#N)c(-c2ccccc2)c1C(=O)Nc1ccccc1,-,.,.,.,
Cc1ccc(O)c(/C=N/NC(=O)Cc2ccc(Cl)cc2)c1,-,5.3,-,-,CHO-K1 Tl ctr=-;KCNQ1 pot spec=43;KCNQ2 pot confirm=-;Kir2-1 sel=-
CCn1nc(C)cc1C(=O)Sc1cccc(Cl)c1,-,.,.,.,
COC(=O)C1=C2c3[nH]c4ccccc4c3CCN2C(=O)CC1,-,.,.,.,
COc1ccc(S(=O)(=O)NN(C)c2ncc(C(F)(F)F)cc2Cl)cc1,-,.,61.0%,-,
SMILES,KCNQ2 block,KCNQ2 enhance,Kir21 conf inh,HEK293 Tl flux,others
CNCCCC1Sc2ccccc2Oc2ccccc21 (configuration not stated),-,-,40%,-,
O=C(c1cc(Cl)ccc1Cl)N1CCN(c2ccccn2)CC1,-,.,.,.,
COc1ccc(NC(=O)CSCC(=O)Nc2ccccc2N2CCCCC2)cc1,-,6.74,.,.,CHO-K1 Tl ctr=18.7;KCNQ1 pot spec=59.6;KCNQ2 pot confirm=-;Kir2-1 sel=-
Cc1nn(-c2ccccc2)c(C)c1NC(=O)COC(=O)c1cccc(OC(F)F)c1,-,.,.,.,
CCCc1sc(N/N=C/c2ccccn2)nc1-c1ccc(F)cc1,-,5.76,-,-,CHO-K1 Tl ctr=-;KCNQ1 pot spec=11.8;KCNQ2 pot confirm=-;Kir2-1 sel=-
C[C@H](NC(=O)[C@@H]1CSC2c3ccccc3C(=O)N21)C(=O)NCc1c(F)cccc1Cl (some centres not stated),-,.,.,.,
CCc1nc(SCC(=O)N2CCCCC2)c2c(=O)n(C)c(=O)n(C)c2n1,-,9.1,-,-,CHO-K1 Tl ctr=-;KCNQ1 pot spec=-;KCNQ2 pot confirm=42;Kir2-1 sel=-;KCNQ2 W236L pot=-
CC1(C)CCc2cc(-c3ccnc(=S)[nH]3)ccc2O1,-,.,.,.,
O=C(O)CCN1C(=O)c2ccc(NC(=O)COc3ccccc3)cc2C1=O,-,.,.,.,
COc1ccc(NC(=O)CC23CC4CC(CC(Br)(C4)C2)C3)c(OC)c1,-,16,-,-,CHO-K1 Tl ctr=-;KCNQ1 pot spec=2.8;KCNQ2 pot confirm=72;Kir2-1 sel=-;KCNQ2 W236L pot=-
Cc1ccccc1S(=O)Cc1ccc(C(=O)N2CCN(C(=O)c3ccco3)CC2)o1 (configuration not stated),-,-,.,.,
Clc1cccc(NCc2nnc(SCc3ccccc3Cl)o2)c1,-,.,.,.,
Cc1cccc(N2CCN(CC(=O)NCc3ccc(Cl)cc3)CC2)c1C,-,.,.,.,
O=C(Nc1ccccc1)/C(=C/c1cccc(Br)c1)NC(=O)c1ccco1,-,-,.,.,
COc1ccc(C(C(=O)NCc2ccc(F)cc2)N(C(=O)c2csnn2)C2CC2)cc1 (configuration not stated),-,.,.,.,
COC(=O)C1=C(C)N(Cc2ccccc2)C(=NCCc2ccccn2)N[C@H]1c1cccc(F)c1,-,-,40%,-,
COc1ccc(/C(O)=C2/C(=O)C(=O)N(c3ncccn3)C2c2ccc(F)cc2)cc1 (configuration not stated),-,-,.,.,
O=C(O)c1cc(N/N=C/c2cccc3ccccc23)ccc1Cl,-,-,.,.,
O=C(N1CCOCC1)N1c2ccccc2Sc2ccccc21,-,.,.,.,
O=C(NCc1ccc(Cl)cc1)c1ccccc1Oc1ccccc1,-,8.8,-,-,CHO-K1 Tl ctr=110;KCNQ1 pot spec=-;KCNQ2 pot confirm=12;Kir2-1 sel=-;KCNQ2 W236L pot=-
CC(=O)c1cccc(CN(C)CC2CCCN(CCc3ccccc3C)C2)c1 (configuration not stated),-,-,51%,-,
C=CCn1c(COc2ccc(Cl)cc2)nnc1SCc1ccc(C#N)cc1,-,.,.,.,
COc1ccc(NC(=O)CSc2nc3ccccc3c(=O)n2CCCN2CCCCC2)c(OC)c1,-,.,62%,-,
C=C(C)c1cccc(C(C)(C)NC(=O)NNC(=O)c2ccccc2O)c1,-,.,.,.,
COC(=O)c1c(NC(=O)C(=O)NCC2CCCO2)sc2c1CC(C)(C)OC2 (configuration not stated),-,-,.,.,
CSc1cccc(NC(=O)c2cccc3cccnc23)c1,-,.,.,.,
CCc1c(C)nc(SCc2ccccn2)[nH]c1=O,-,.,.,.,
CCCN(CCC)S(=O)(=O)c1ccc(Cl)c(OC)c1,-,.,55.0%,-,
